This is a sample that favours compounds with a hit; in the whole collection about 7% have one here.
IL-1B inflam inh: inflammasome signaling inhibition, IL-1 beta readout; 360,000 compounds, 4.7% hits; THP-1 LPS/ATP IL-1B secretion, AlphaLISA, 16 h; active compounds read low; activity change, % at 57.5 µM; in the data active means activity change below about -50%; inconclusive means mostly about -30% to -49%; further: on the % scale 0 is the no-effect control and ±100 the full control effect
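Secreted IL-1B measured by AlphaLISA bead assay after 16 h compound exposure of THP-1 cells; compounds (final up to 57.5 uM) added 1 h before LPS (250 ng/mL) and ATP (1.25 mM) stimulation; lower signal means less secretion.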
ATXN2 expr inh: ATXN2 expression inhibition. HEK-293 ATXN2-luciferase reporter, luminescence, 24 h. Potency, µM (series often up to 57 µM), inactives show top-dose activity change, negative = inhibition, actives largely listed as inhibitors. 360,000 compounds, 0.72% hits; further: potency means the concentration at half of the fitted maximal effect; on the % scale 0 is the no-effect control and ±100 the full control effect; nearly all actives have a fitted effect of over 55% in size
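qHTS (up to 57 uM final) was run with 24 h compound exposure of reporter cells at 37 °C. Each well was multiplexed: SteadyGlo luminescence measured ATXN2-luciferase expression after a fluorogenic Gly-Phe-AFC viability readout (25 uM final).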
D3 antag: D3 dopamine receptor (human) antagonism; P35462; D3R cells, DiscoveRx beta-arrestin luminescence, antagonist mode; active compounds read low; max response, negative = inhibition, %; 360,000 compounds, 2.5% hits; AID 652054; in the data active means max response below about -50%; inconclusive means no clear call, values can overlap the other calls; further: on the % scale 0 is the no-effect control and ±100 the full control effect
Target sequence (P35462 whole entry, looked up): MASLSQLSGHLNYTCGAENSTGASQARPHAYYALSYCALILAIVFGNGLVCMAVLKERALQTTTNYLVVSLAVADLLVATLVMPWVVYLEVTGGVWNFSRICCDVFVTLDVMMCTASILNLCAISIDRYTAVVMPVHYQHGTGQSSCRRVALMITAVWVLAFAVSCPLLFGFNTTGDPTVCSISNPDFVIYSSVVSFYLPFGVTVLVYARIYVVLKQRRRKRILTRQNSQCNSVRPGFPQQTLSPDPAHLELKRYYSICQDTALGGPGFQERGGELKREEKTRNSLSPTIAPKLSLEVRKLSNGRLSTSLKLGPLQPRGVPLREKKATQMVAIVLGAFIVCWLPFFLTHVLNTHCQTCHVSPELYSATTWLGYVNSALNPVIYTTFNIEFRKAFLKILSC
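Cells expressing the human receptor were seeded at 1500 cells/well, incubated overnight at 37 degrees C in 5% CO2, then exposed to library compounds with dopamine controls for 90 minutes at 37 degrees C before luminescent detection.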
DRD3 agonist: D3 dopamine receptor (human) agonism | 410,000 compounds, 0.58% hits | D3R DiscoveRx beta-arrestin cells, luminescence, 90 min | max activation, % | P35462; in the data active means max activation above about 30%; further: 0% is about no effect
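Cells at 1500/well, incubated overnight, then treated with pinned compounds (dopamine as control) for 90 min at 37 degrees C. DiscoveRx reagent added for 30 - 60 minutes at room temperature; luminescence read.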
ATXN viability: viability counter-screen for ATXN expression inhibitors; 400,000 compounds, 0.49% hits; S2 cells (HEK-293 line with an ATXN2-luciferase reporter) viability, CellTiter-Fluor protease fluorescence, 24 h; Potency, µM (doses to about 56.7 µM), hits mostly cytotoxic; further: potency means the concentration at half of the fitted maximal effect; nearly all actives have a fitted effect of over 40% in size
a7 integrin act: activators of alpha7 integrin expression for muscular dystrophy | alpha7betagal myoblasts, beta-gal FDG fluorescence, 48 h | Potency, µM (highest dose often 38.3 µM), for the others: top-dose activation, usual class: activators | 350,000 compounds, 0.064% hits | AID 624291;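 further: potency means the concentration at half of the fitted maximal effect; 100% = response of the positive control SU9516; nearly all actives have a fitted effect of over 60% in size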
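alpha7betagal+/- myoblasts (passage 13, 250/well) treated 48 h at 37C with compounds at 1:260 dilution of DMSO stock. Lysed, then beta-galactosidase activity read as FDG fluorescence (ex 480/em 540) after 30 min, with pre-read for autofluorescence.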
Active calls of the source: *; i = inactive; ? = inconclusive; / = no result given; [ ] = another dose, or the depositor's remark. Unless noted, the call rests on the fitted dose curve; in most records, active means well fitted curve in the direction sought with a large enough effect; inconclusive means small, poorly fitted or top-dose-only effect, or another doubt; inactive means no such curve, though single readings can be large; an effect the other way counts as inactive or inconclusive.

SMILES	IL-1B inflam inh	ATXN2 expr inh	D3 antag	DRD3 agonist	ATXN viability	a7 integrin act
COC(=O)CCCCC1SCC2NC(=O)NC21O (stereo not given)	-113*	2%	0	-5	i	3%
O=c1c2c3c(sc2nc2n1CCC2)CCC3	-16	1%	-52*	-1	i	13%
CCn1c(=O)cc(OCC(=O)NC2CCCCC2)c2ccccc21	-5	49%	11	-1	i	39%
CCN(C(=O)c1cnc(N2CCN(c3ncccn3)CC2)c2ccccc12)c1cccc(Cl)c1	-65*	-33%	25	3	?	-11%
NC[C@H]1O[C@H](O[C@H]2[C@H](O)[C@@H](O[C@H]3O[C@H](CO)[C@@H](O)[C@H](N)[C@H]3O)[C@H](N)C[C@@H]2N)[C@H](O)[C@@H](O)[C@@H]1O	/	/	/	3	i	/
COc1ccc2cc3cc(C(=O)N4CC(C)CC(C)C4)oc3nc2c1 (stereo not given)	-19	43%	-3	0	i	0%
O=C(COc1ccc([N+](=O)[O-])cc1)N1CCc2ccccc2C1	-14	15%	11	-2	i	24%
CC1COc2c(N3CCN(C)CC3)c(F)cc3c(=O)c(C(=O)O)cn1c23 (stereo not given)	-21	5%	-100*	-93	i	/
O=C(CSc1nnc(-c2ccccc2F)o1)N1CCCC1	-12	20%	7	2	i	10%
CC(=O)SCCC(=O)N1C(C)CCCC1C(=O)O (stereo not given)	-2	-4%	-14	-2	i	16%
CC(C)CCCCCCCCCCCCC(=O)NCC(=O)NC1C(C)OC(Nc2ncnc3nc[nH]c23)C(O)C1O (stereo not given)	-93*	?	-10	13	?	-15%
CN(C)CCN1CCN(C(c2cc3ccccc3o2)c2nnnn2C(C)(C)C)CC1 (stereo not given)	0	16%	0	-4	?	/
COc1cnc(-c2ccccn2)nc1Oc1ccc(Cl)cc1	-25	-24%	-73*	-5	i	-3%[7.66 µM]
Cc1cc(C(=O)N/N=C/C=C/c2ccccc2)n[nH]1	-23	2%	-2	-2	i	21%
CCOC(=O)c1c(C)oc2ccc(N(C(=O)c3ccncc3)S(=O)(=O)c3ccc(Br)cc3)cc12	/	?	/	2	?	/
O=C(/C=C/c1ccc2c(c1)OCO2)c1ccccn1	-1	20%	9	-6	?	-28%
CN1CCN(CC(O)(c2ccc(Cl)cc2)c2ccc(Cl)cc2)CC1	-85*	-11%[11.3 µM]	-20	-6	i	-68%
COc1cc(/C=N/NC(=O)c2ccccn2)ccc1OC(=O)c1ccc(Br)cc1	0	29%	4	37*	i	?
CC(=O)c1ccc(N2CCN(C(=O)c3cc(-c4ccncc4)nc4ccc(Cl)cc34)CC2)cc1	10	0%	1	34*	i	-6%
Cc1cccc(-c2nnc(SCC(=O)N3c4ccccc4CCc4ccccc43)n2C)c1	-56*	-36%	-17	2	?	29%
CCCCCCOC(=O)C(C#N)c1nc2ccccc2nc1N1CCOCC1 (stereo not given)	-13	-14%	6	1	?	-5%
O=C(/C=C/c1c(Cl)nc2ccccn12)Nc1ccc(F)cc1	23	-10%	-6	-22	i	19%
O=Cc1s/c(=N\S(=O)(=O)c2ccccc2)n(CCCCl)c1Cl	-102*	?	-120*	-24	5µM*	-62%
CC1=NNC(=O)/C1=C\c1cn(-c2ccccc2)nc1-c1cccs1	-96*	/	?	-2	3.2µM*	-69%
O=S(=O)(c1ccccc1)c1nc(-c2ccccc2Cl)oc1NCCN1CCOCC1	-17	-23%	-22	-14	i	7%
O=C(O)CCc1nn2cnc3sc4c(c3c2nc1=O)CCCC4	-3	-7%	-20	-5	i	1%
COC(=O)c1cc(=O)n(Cc2ccc(F)cc2)c(=Nc2ccccc2)s1	?	/	-17	-15	i	?
